From PubChem BioAssay
TEAD-YAP inh: TEAD-YAP interaction inhibition; HEK-TIYL cells, TEAD-Gal4/YAP UAS-luciferase luminescence; inhibition, % at 9.12 µM; 640,000 tested, 1.4% active; in the data active = inhibition above about 32%;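 also: 0% = median of test compound wells and 100% = reference inhibitor wells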
GPR151 ag: activators of human GPR151; activation, % at 11.2 µM; PathHunter beta-arrestin GPR151 cells, luminescence; AID 1508602; 650,000 tested, 1% active; Q8TDV0; in the data active = activation above about 4.9%;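 also: 0% = median of compound wells and 100% = cells with positive control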
Target sequence (Q8TDV0 whole entry, looked up): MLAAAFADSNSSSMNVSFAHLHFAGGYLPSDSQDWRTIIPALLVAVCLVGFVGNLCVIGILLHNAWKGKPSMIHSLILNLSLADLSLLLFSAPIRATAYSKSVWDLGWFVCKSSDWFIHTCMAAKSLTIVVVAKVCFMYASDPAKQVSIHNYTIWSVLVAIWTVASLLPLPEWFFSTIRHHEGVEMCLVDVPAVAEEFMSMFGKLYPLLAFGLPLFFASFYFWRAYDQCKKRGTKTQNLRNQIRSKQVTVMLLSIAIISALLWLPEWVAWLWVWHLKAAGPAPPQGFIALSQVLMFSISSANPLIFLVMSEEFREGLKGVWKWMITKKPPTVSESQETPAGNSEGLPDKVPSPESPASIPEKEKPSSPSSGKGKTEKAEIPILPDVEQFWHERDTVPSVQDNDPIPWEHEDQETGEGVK
MITF primary: inhibitors of human MITF. 650,000 tested, 0.91% active. AlphaScreen MITF homodimerization, bead proximity signal. inhibition, % at 2.6 µM; in the data active = inhibition above about 50%;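 also: 0% = vehicle wells with protein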
FBW7 activator: activators of human E3 ligase FBW7. normalized activity (activation), % at 26.1 µM. AlphaScreen FBW7–phospho-cyclin E peptide binding, activator screen. 650,000 tested, 0.13% active. AID 1259310; in the data active = normalized activity above about 1.9%;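 also: purified mutant Fbw7 with reduced substrate affinity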
GPR151 conf act: human GPR151 activation, confirmation screen; GPR151 PathHunter beta-arrestin cells, luminescence, 90 min; % of EA-reagent control over plate median; activation, % at 11.2 µM; shares compounds with GPR151 ag; 6,700 tested, under 10 active; AID 1508609;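 active = mean percent activation across replicates above the confirmation screen cutoff of 4.91%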
GPR119 counter: GPR119 activation, counter-screen for GPR151 activators; GPR119 PathHunter beta-arrestin cells, luminescence, 90 min; 0 = compound-well median, 100 = enzyme-acceptor control; 6,700 tested, 0.3% active; shares compounds with GPR151 ag; activation, % at 11.2 µM; AID 1508611;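 active = mean percent activation in the counterscreen above 29.09%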;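 also: counterscreen on off-target GPR119 to flag nonselective hits from the GPR151 activator screen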
Active calls of the source: *; · = no result given; ! = a repeat was not active. Most compounds without a hit are left out; they make up all but 3.5% or so of the library.

SMILES	TEAD-YAP inh	GPR151 ag	MITF primary	FBW7 activator	GPR151 conf act	GPR119 counter
CCC(Nc1c([N+](=O)[O-])cc(C(F)(F)F)cc1[N+](=O)[O-])C(=O)O (centres undefined)	3.6	6.0*	-3.6	0.0	-0.1	6.9
Cc1ccccc1C(=O)N/N=C/c1ccc(O)c(O)c1	-34.7	-1.3	8.6	-0.3	·	·
COc1ccc(NC(=O)CCC2CCCCC2)c([N+](=O)[O-])c1	-56.8	6.5*	23.5	-0.4	0.5	-8.6
O=C(OCc1csc(-c2ccccc2)n1)c1ccc([N+](=O)[O-])s1	-11.4	-0.1	6.6	-0.1	·	·
CN1CCN(C(=O)c2ccc(-c3ncc(C(=O)NCCN4CCOCC4)s3)cc2)CC1	9.8	-0.6	2.4	0.2	·	·
Cc1ccccc1Cc1c(C)nc2nc(SCC(=O)NC(C)(C)C)nn2c1C	0.8	15.6*	6.7	0.1	0.1	-9.8
Cc1ccc(C(=O)COC(=O)CN2C(=O)C3C4C=CC(C4)C3C2=O)cc1[N+](=O)[O-] (centres undefined)	2.9	12.6*	1.2	0.2	-0.4	10.3
Fc1cccc(CN2CCC(N3CCCCC3)CC2)c1	4.4	-0.6	-7.7	0.0	·	·
CCOc1ccc(-n2nc(C(=O)Nc3ccc(OC)c(OC)c3)c3ccccc3c2=O)cc1	-5.7	5.6*	12.0	0.6	-0.8	9.2
CCN1CCN(S(=O)(=O)c2ccc(OC)c(I)c2)CC1	5.8	11.4*	5.0	0.0	-0.2	-6.4
COc1ccc(S(=O)(=O)N(C)C)c(Cl)c1Cl	-43.1	16.1*	1.2	-0.1	1.4	8.8
CN(C)c1ccc(/C=C/CN2CCCCCC2)cc1	5.3	4.9*	29.6	0.1	-0.7	-0.8
O=C(O)c1ccc(NC(=O)c2ccccc2NC(=O)c2cccc(Br)c2)cc1	10.3	5.5*	-10.2	-0.3	-0.7	-8.1
COc1cc(C2C(C#N)=C(N)N(c3ccc(Br)cc3)C3=C2C(=O)CCC3)cc(OC)c1OC (centres undefined)	20.1	-0.7	10.4	0.3	·	·
COc1cccc(OCCOc2ccccc2/C=N/n2cnnc2)c1	-30.5	1.2	-0.3	0.1	·	·
CCOc1ccc(C(=O)C(C)Sc2nc(C)cc(=O)[nH]2)cc1 (centres undefined)	-7.2	5.1*	-1.6	-0.1	1.2	9.2
Cc1csc(NC(=O)/C=C/c2cccc(Cl)c2)n1	-34.6	5.0*	4.2	0.0	-0.4	-12.5
CC(=O)c1c(C)[nH]c(C(=O)NCc2ccc3c(c2)OCO3)c1C	-4.1	0.4	12.2	0.0	·	·
CCCCC(=O)NC(=S)NNC(C)=O	7.3	1.0	-8.5	-0.2	·	·
COc1ccc(C23CC4CC(CC(C4)C2)C3)cc1[N+](=O)[O-]	-1.1	0.1	0.1	0.4	·	·
Cc1nc2c(c(=O)[nH]1)CN(C(=O)C1(c3ccc(Cl)cc3)CCC1)CC2	-4.1	2.1	4.6	0.1	·	·
CCC(Sc1c[nH]c2ccccc12)C(=O)O (centres undefined)	-5.5	5.5*	-1.8	-0.2	0.2	-0.5
Fc1cnc(N/N=C\c2ccc(-c3ccccc3)o2)nc1N1CCOCC1	-20.5	-0.4	7.3	-0.1	·	·
O=c1c2nccnc2nc(SCc2cccc(F)c2)n1Cc1ccco1	5.6	11.8*	-18.1	0.2	-0.3	-0.5
CCc1ccc(OC(=O)c2ccc(C(=O)Oc3ccc(CC)cc3)nc2)cc1	9.1	5.4*	-20.0	0.1	-0.3	-2.8
SMILES	TEAD-YAP inh	GPR151 ag	MITF primary	FBW7 activator	GPR151 conf act	GPR119 counter
O=C(CN1CCN(Cc2ccccc2)C1=O)NCc1ccc(Cl)cc1	-9.0	13.3*	-3.5	-0.3	0.5	2.0
COc1ccccc1Nc1c2c(nc3ncnn13)CCC2	-7.3	0.0	1.2	0.1	·	·
COc1ccc(OC)c(NC(=O)c2nn(-c3ccc(OC)cc3OC)c(=O)c3ccccc23)c1	10.2	8.7*	14.2	0.0	-0.7	-1.4
CCc1nc2sc3c(N)ncnc3c2cc1C	2.9	0.6	-2.1	-0.1	·	·
CCOc1ccc(NC(=O)Nc2nnc(CSCc3ccccc3)s2)cc1	11.6	7.0*	4.9	0.1	0.7	12.4
CN(C)CC(O)COC(c1ccccc1)c1ccccc1 (centres undefined)	7.0	7.7*	-3.5	0.1	-0.2	-3.6
CCCCC/C=C/C=C1/C(=O)C[C@H](O)[C@@H]1C/C=C\CCCC(=O)O	·	5.6*	14.9	·	-0.4	-8.7
CCCS(=O)(=O)c1ncc(Cl)c(C(=O)Nc2cccc(C)c2)n1	30.8	7.4*	-6.1	-0.1	-0.6	0.2
Cc1ccccc1CN1C[C@@H]2C[C@@H](c3ccco3)N3CCC[C@@]23C1=O	1.8	0.2	2.4	0.5	·	·
